As usually defined, the inhibition is the change of the read-out against control, counted positive when it falls.

Experimental findings from PubChem BioAssay are described below.

In test [1] the target is Nuclear receptor coactivator 3 (Homo sapiens) (UniProt Q9Y6Q9). As to the kind of experiment: SRC3 coactivator transcriptional activity inhibitors, confirmation, cell-based, luminescence, quadruplicate (AID 588792;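 active means mean inhibition over 43.08%, the solvent-only control mean plus 3 SD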;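 further: 0% = DMSO treated cells and 100% = gossypol at 36 µM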). Conditions: HEK293 GAL4-SRC3 luciferase reporter, at 3.6 µM, active compounds read high.
Nuclear receptor coactivator 3 (Homo sapiens), sequence (Q9Y6Q9 whole entry, looked up, the tested form may be a part): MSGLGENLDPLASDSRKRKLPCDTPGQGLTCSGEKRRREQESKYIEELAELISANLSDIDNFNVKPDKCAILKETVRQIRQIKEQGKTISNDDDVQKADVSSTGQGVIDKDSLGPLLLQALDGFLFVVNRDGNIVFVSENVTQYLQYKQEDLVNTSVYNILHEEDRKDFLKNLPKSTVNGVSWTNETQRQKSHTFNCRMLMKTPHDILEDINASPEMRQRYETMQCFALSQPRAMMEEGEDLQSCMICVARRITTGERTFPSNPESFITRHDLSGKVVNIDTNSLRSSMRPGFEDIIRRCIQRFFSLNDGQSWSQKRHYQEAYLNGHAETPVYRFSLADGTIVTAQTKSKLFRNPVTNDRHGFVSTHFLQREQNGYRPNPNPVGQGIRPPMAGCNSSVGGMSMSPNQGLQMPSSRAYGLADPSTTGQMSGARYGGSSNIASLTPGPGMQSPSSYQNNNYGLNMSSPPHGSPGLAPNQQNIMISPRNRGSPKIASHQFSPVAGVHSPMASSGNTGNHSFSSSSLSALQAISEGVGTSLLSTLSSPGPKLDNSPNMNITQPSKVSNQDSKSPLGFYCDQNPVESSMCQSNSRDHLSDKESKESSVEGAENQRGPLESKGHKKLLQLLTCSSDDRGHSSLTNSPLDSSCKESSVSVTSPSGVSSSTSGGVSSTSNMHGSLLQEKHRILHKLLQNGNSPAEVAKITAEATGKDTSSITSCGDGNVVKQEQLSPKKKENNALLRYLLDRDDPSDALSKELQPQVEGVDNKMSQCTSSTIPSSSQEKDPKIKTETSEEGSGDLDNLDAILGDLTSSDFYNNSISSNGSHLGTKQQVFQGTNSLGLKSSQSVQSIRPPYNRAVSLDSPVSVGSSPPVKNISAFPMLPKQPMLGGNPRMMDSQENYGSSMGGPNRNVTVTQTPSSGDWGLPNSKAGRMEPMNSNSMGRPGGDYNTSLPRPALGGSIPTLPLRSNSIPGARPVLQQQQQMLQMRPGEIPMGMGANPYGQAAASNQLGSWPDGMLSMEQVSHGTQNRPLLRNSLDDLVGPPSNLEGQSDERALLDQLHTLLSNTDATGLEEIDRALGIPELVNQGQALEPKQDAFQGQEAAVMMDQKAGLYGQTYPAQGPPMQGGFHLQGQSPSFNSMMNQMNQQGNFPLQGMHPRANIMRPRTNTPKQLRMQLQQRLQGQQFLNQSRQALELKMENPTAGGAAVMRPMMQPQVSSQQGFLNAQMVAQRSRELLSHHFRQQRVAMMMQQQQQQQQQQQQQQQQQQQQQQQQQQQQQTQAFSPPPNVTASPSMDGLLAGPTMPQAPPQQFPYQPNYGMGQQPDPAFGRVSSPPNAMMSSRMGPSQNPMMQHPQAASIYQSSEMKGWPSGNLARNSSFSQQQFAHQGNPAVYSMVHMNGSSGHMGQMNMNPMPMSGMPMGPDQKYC
In test [2] the test system is transactivating tegument protein VP16 (Human herpesvirus 1), Gal4-VP16 luciferase reporter. As to the kind of experiment: VP16 transactivation inhibitors, counter-screen for SRC3 inhibitor project, cell-based, luminescence, high throughput (AID 588794; in the data active means inhibition above about 30%). The following applies: mammalian cells, VP16-driven luciferase reporter luminescence; at 3.6 µM; active compounds read high.

The target of test [3] is Nuclear receptor coactivator 1 (Homo sapiens) (UniProt Q15788). As to the kind of experiment: SRC1 coactivator transcriptional activity inhibitors, confirmation, cell-based, luminescence, quadruplicate (AID 588820).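 Further: 0% = DMSO wells and 100% = gossypol 36 µM treated wells.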 Conditions: HEK293 GAL4-SRC1 luciferase reporter, at 3.6 µM, active compounds read high.
The nature of test [4]: VP16 transactivation inhibitors, counter-screen for SRC1 inhibitor project, cell-based, luminescence, high throughput (AID 588824; in the data active means inhibition above about 25%). The following applies: cell-based VP16 transactivation luciferase luminescence; at 3.6 µM; active compounds read high. A general note: The purpose of a counterscreen is to sort out artefacts and off-target activity.
A short description of test [5]: StAR promoter reporter inhibitors, counter-screen for LRH-1 inverse agonist project, cell-based, luminescence, high throughput (AID 651611; in the data active means inhibition above about 28%). The following applies: StAR promoter luciferase reporter counterscreen, at 3.6 µM, active compounds read high.
Test [6] concerns the target Nuclear receptor subfamily 5 group A member 2 (Homo sapiens) (UniProt O00482). As to the kind of experiment: LRH-1 (NR5A2) inverse agonists, retest, confirmation, cell-based, luminescence (AID 651613; in the data active means inhibition above about 42%;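 further: HEK293T cells co-transfected with LRH-1 and StAR promoter luciferase reporter; 0% = vehicle wells and 100% = parental cells lacking receptor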). The following applies: cell-based LRH-1 luciferase reporter, inverse agonism; at 3.6 µM; active compounds read high.
In test [7] the target is Steroidogenic factor 1 (Homo sapiens) (UniProt Q13285). As to the kind of experiment: SF1 (NR5A1) inverse agonists, counter-screen for LRH-1 inverse agonist project, cell-based, luminescence, high throughput (AID 651614; in the data active means inhibition above about 44%;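 further: cells cotransfected with StAR promoter reporter and SF1 expression vector; 0% = vehicle on cells with receptor and 100% = vehicle on cells lacking receptor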). The following applies: cell-based SF1 luciferase reporter, at 3.6 µM, active compounds read high.
Steroidogenic factor 1 (Homo sapiens), sequence (Q13285 whole entry, looked up, the tested form may be a part): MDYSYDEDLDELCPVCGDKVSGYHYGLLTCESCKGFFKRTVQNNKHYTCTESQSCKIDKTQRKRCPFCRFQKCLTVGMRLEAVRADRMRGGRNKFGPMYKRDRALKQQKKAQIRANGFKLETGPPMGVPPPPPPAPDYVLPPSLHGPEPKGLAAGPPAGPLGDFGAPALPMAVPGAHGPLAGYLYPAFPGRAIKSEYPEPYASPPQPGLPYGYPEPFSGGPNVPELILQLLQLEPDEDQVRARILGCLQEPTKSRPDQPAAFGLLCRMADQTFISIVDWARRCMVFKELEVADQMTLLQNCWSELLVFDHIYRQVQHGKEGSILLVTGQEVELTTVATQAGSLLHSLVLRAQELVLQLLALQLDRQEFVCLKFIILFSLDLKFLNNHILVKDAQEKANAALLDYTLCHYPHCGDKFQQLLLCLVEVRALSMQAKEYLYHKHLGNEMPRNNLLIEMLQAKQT
The nature of test [8]: VP16 transactivation reporter inhibitors, counter-screen for LRH-1 inverse agonist project, cell-based, luminescence, high throughput (AID 651615; in the data active means inhibition above about 33%). Conditions: Gal4-VP16 luciferase reporter cells, at 3.6 µM, active compounds read high.
The subject of test [9] is transactivating tegument protein VP16 (Human herpesvirus 1). As to the kind of experiment: VP16 transactivation reporter inhibitors, counter-screen for SRC2 inhibitor project, cell-based, luminescence, single concentration (AID 652007; in the data active means inhibition above about 36%). The following applies: cell-based VP16 transactivation luciferase reporter, at 8.9 µM, active compounds read high.
Test [10] has as its target Nuclear receptor coactivator 2 (Homo sapiens) (UniProt Q15596). As to the kind of experiment: SRC2 coactivator transcriptional activity inhibitors, confirmation, cell-based, luminescence, HEK293, triplicate (AID 652008;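 active means mean inhibition above 46.5%, the solvent-only control mean plus 3 SD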;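 further: 0% = DMSO-treated cells and 100% = Gossypol at 36 µM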). The following applies: HEK293 GAL4-SRC2 luciferase reporter, at 8.9 µM, active compounds read high. For orientation: A reporter such as luciferase makes a cellular process visible.

Each structure is given as a SMILES string. Calls of active or inactive are those of the source.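 How the source made its calls, unless noted: active means mean inhibition above 46.68%, the untreated control wells mean plus 3 SD; inactive means the rest.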

Nuclear receptor coactivator 2 (Homo sapiens), sequence (Q15596 whole entry, looked up, the tested form may be a part): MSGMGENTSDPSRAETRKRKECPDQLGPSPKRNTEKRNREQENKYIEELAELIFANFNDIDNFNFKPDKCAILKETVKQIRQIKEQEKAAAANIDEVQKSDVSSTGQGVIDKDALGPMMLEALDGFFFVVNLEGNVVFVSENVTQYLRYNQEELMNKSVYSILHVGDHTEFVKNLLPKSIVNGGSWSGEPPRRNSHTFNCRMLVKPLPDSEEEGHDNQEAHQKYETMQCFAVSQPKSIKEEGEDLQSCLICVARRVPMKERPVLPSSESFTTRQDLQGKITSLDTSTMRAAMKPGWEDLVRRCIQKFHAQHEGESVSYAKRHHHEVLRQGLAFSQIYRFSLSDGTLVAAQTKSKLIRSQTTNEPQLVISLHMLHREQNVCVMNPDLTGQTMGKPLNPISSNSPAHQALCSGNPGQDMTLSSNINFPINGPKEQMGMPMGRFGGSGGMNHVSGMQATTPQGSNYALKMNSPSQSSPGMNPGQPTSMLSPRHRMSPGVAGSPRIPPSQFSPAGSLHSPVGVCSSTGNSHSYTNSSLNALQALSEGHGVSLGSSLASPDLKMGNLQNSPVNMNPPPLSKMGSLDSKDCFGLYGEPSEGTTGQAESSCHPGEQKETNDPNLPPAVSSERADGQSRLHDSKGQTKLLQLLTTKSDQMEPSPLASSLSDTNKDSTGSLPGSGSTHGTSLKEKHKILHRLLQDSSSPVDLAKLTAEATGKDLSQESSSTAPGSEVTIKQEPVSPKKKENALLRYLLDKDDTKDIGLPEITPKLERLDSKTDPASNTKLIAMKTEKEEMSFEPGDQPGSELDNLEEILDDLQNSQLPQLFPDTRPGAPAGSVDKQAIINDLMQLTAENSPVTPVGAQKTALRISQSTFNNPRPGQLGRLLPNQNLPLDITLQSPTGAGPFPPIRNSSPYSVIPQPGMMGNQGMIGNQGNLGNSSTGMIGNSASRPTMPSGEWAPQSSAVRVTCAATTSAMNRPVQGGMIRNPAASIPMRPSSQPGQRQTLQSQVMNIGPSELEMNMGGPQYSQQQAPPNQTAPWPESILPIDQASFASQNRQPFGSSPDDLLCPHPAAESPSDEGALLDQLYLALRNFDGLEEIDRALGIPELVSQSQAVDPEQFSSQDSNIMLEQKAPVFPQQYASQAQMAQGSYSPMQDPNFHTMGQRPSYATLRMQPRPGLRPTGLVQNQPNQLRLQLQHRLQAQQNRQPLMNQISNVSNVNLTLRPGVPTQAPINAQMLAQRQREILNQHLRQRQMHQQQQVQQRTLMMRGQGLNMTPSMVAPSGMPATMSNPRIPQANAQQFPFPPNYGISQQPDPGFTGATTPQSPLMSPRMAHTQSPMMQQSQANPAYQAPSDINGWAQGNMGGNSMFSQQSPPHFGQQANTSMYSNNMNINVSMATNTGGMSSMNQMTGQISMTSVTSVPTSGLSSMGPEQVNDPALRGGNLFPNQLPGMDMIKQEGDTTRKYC
Nuclear receptor subfamily 5 group A member 2 (Homo sapiens), sequence (O00482 whole entry, looked up): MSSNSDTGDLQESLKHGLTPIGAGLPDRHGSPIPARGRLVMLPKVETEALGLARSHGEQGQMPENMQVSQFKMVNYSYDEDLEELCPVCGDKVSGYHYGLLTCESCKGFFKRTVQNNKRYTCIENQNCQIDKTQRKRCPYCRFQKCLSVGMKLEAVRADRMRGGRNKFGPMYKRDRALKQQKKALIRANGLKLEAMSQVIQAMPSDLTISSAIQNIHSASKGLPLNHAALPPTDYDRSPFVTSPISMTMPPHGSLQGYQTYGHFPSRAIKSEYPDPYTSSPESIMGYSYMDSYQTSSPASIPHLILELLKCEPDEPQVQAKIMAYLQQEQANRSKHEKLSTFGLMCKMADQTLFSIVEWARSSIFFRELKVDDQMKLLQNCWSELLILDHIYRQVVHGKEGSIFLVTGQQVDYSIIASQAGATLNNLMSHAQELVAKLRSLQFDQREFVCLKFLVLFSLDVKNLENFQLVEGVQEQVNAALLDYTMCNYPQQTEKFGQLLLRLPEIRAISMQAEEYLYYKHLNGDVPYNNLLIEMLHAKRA

For the compound `C=C1C(=O)OC2CC1C(OC(C)=O)CC(C)=CCCC(C)=CCCC2(C)O` (stereo not given), the inhibition in [1] was 0.28% (inactive); in [2], 39.9% (active); in [3], 23.6% (inactive); in [4], 34.9% (active); in [5], 39.1% (active); in [6], 25.2% (inactive). Also, the inhibition in [7] was 25% (inactive); in test [8] it was 56% (active); in test [9], 26.4% (inactive); in test [10] it was 38.7% (inactive).
For the compound `COc1ccc2cc3c(N)nn(C(=O)c4ccccc4Cl)c3nc2c1`, the inhibition in test [1] was 74.4% (active); in [2] it was 64.5% (active); in test [3] it was 60.9% (active); in test [4], 62.6% (active); in test [5], 47.3% (active); in test [6] it was 75.6% (active). For the same compound, the inhibition was 59.1% (active) in [7], 81.6% (active) in test [8], -12.1% (inactive) in test [9] and 50% (active) in test [10].
As to `O=C(CN1C(=O)c2ccccc2S1(=O)=O)c1ccc2c(c1)OCCO2`, the inhibition was 87.8% (active) in test [1]; 89.7% (active) in test [2]; 64% (active) in test [3]; 84.8% (active) in test [4]; 85.1% (active) in [5]; 86.3% (active) in [6]. In addition, the inhibition was 84.5% (active) in test [7], 84.4% (active) in test [8], 91.4% (active) in test [9] and 95.2% (active) in test [10].
Take `CC1CCC(C(C)C)C(OC(=O)Cn2c(-c3ccc(F)cc3)[n+](C)c3ccccc32)C1` (stereo not given): the inhibition in test [1] was 69.1% (active); in test [2], 45.8% (active); in [3] it was 25.4% (inactive); in test [4], 38.6% (active); in test [5] it was 23.7% (inactive); in [6], 108% (active). For the same compound, the inhibition in test [7] was 59.9% (active); in [8], 93.7% (active); in test [9], 26.2% (inactive); in test [10] it was 34.6% (inactive).
On to `O=C(N/N=C\c1ccc([N+](=O)[O-])o1)C1COc2ccccc2O1` (stereo not given), for which the inhibition in test [1] was 35.9% (inactive); in [2], 9.31% (inactive); in test [3], -8.42% (inactive); in [4], -19.5% (inactive); in test [5], 27.1% (inactive); in [6], 40.7% (inactive). Also, the inhibition is 49.8% (active) in [7], -8.47% (inactive) in test [8], 40.8% (active) in test [9] and 51.5% (active) in test [10].
`O=[N+]([O-])c1nn(-c2ccc3c(c2)OCCO3)n(O)c1=Nc1ccccc1`: the inhibition was 81% (active) in test [1]; -12.3% (inactive) in [2]; 70.5% (active) in [3]; 16.2% (inactive) in test [4]; 68.9% (active) in [5]; 44.6% (active) in test [6]. The inhibition in test [7] is 66.5% (active); in test [8], 33.9% (active); in [9], 35.2% (inactive); in test [10], 91.4% (active).
As to `CC(C)(C)C(=O)/C(=C/c1ccncc1)n1cncn1`, the inhibition is 69.2% (active) in [1]; 55.3% (active) in test [2]; 59.9% (active) in test [3]; 48% (active) in test [4]; 35.2% (active) in [5]; 42.6% (active) in [6]. In addition, the inhibition in test [7] is 46.5% (active); in [8], 69.2% (active); in test [9], 39.9% (active); in test [10], 63.3% (active).
For `CCCCCCCC/C=C\CCCCCCCC(=O)NCCc1ccc(O)c(O)c1`, the inhibition in test [1] was 22% (inactive); in test [2] it was -11.3% (inactive); in [3] it was -70% (inactive); in [4] it was -11.4% (inactive); in test [5], -4.3% (inactive); in test [6], -29.9% (inactive). Further, the inhibition in test [7] is 4.21% (inactive); in test [8], -16.1% (inactive); in test [9] it was 1.26% (inactive); in [10] it was 21% (inactive).
With `O=C(CC1CS(=O)(=O)CC1CC(=O)Nc1ccc2c(c1)OCCO2)Nc1ccc2c(c1)OCCO2` (stereo not given), the inhibition in [1] is 37.1% (inactive); in test [2], -5.19% (inactive); in [3] it was -14.1% (inactive); in test [4] it was -21.8% (inactive); in test [5], -26.2% (inactive); in test [6], -91.7% (inactive). The inhibition in test [7] was -43.4% (inactive); in test [8], -53.8% (inactive); in test [9] it was 46.5% (active); in test [10] it was 57% (active).
As to `Nc1cc2ccncc2c2ccccc12`, the inhibition is 72% (active) in test [1]; 51.6% (active) in test [2]; 68.9% (active) in [3]; 47.8% (active) in [4]; 8.54% (inactive) in test [5]; 75.6% (active) in test [6]. Also, the inhibition in test [7] is 63.2% (active); in test [8], 72.3% (active); in test [9] it was 22.2% (inactive); in test [10], 43.4% (inactive).
On to `Cc1cc(C)c(C#N)c(SCc2nnc(-c3ccccc3)o2)n1`, for which the inhibition is 66.3% (active) in test [1]; 59.8% (active) in [2]; 38.8% (inactive) in [3]; 32.9% (active) in test [4]; 33.1% (active) in [5]; -23.7% (inactive) in [6]. In addition, the inhibition in test [7] was 27.9% (inactive); in test [8], 15.5% (inactive); in test [9] it was 46.2% (active); in [10] it was 82.9% (active).
For the compound `COc1cccc2c1C(=O)c1c(O)c3c(c(O)c1C2=O)CC(O)(C(C)=O)CC3OC1CC(N(C)C)C(O)C(C)O1` (stereo not given), the inhibition is 94.2% (active) in test [1]; 95.8% (active) in [2]; 73.9% (active) in [3]; 95.3% (active) in test [4]; 80% (active) in [5]; 104% (active) in [6]. In addition, the inhibition in test [7] is 94.5% (active); in test [8], 96.3% (active); in test [9], 29.4% (inactive); in [10], 45.5% (inactive).
As for `O=C(NN=Cc1c(O)ccc2ccccc12)c1ccncc1`, the inhibition in test [1] was 77% (active); in [2], 70.6% (active); in [3], 65.6% (active); in test [4], 65.3% (active); in test [5], 87.4% (active); in test [6], 104% (active). The inhibition in test [7] is 89.8% (active); in test [8], 77.4% (active); in [9], -16.9% (inactive); in test [10], 38% (inactive).
